An excerpt weighted towards active compounds, which were near 3.5% of everything screened.
FBW7 act = activators of human E3 ligase FBW7. normalized activity (activation), % at 26.1 µM. AID 1259310. 650,000 tested, 0.13% active. Q969H0. AlphaScreen FBW7–phospho-cyclin E peptide binding, activator screen; in the data active means normalized activity above about 1.9%;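 further: purified mutant Fbw7 with reduced substrate affinity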
GPR151 activ = human GPR151 activation | Q8TDV0 | PathHunter beta-arrestin GPR151 cells, luminescence | AID 1508602 | 650,000 tested, 1% active | activation, % at 11.2 µM; in the data active means activation above about 4.9%;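 further: 0% = median of compound wells and 100% = cells with positive control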
Target sequence (Q8TDV0 whole entry, looked up): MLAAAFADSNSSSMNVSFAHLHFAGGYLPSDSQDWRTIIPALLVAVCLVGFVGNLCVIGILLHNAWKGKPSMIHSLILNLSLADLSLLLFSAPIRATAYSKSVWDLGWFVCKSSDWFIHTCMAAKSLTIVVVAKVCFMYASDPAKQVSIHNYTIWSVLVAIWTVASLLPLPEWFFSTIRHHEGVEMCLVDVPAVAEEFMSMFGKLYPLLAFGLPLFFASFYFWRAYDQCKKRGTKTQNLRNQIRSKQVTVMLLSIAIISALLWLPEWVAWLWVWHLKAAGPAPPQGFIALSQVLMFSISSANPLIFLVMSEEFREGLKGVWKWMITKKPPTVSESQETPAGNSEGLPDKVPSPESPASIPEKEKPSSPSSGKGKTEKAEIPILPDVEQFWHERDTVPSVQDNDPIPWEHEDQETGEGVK
MITF primary = blocks human microphthalmia-associated transcription factor; O75030; AlphaScreen MITF homodimerization, bead proximity signal; inhibition, % at 2.6 µM; 650,000 tested, 0.91% active; AID 1259374; in the data active means inhibition above about 50%;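 further: 0% = vehicle wells with protein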
TEAD-YAP block = TEAD-YAP interaction inhibition. HEK-TIYL cells, TEAD-Gal4/YAP UAS-luciferase luminescence. inhibition, % at 9.12 µM. 640,000 tested, 1.4% active; in the data active means inhibition above about 32%;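 further: 0% = median of test compound wells and 100% = reference inhibitor wells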
* marks the source's active call; other numbers are inactive results.

SMILES | FBW7 act | GPR151 activ | MITF primary | TEAD-YAP block
CCOc1cc(C2Nc3ccc(C(=O)c4ccccc4)cc3NC3=C2C(=O)CCC3)ccc1O (stereo not drawn) | -0.2 | 0.9 | 3.1 | 64.4*
O=[N+]([O-])c1ccc(CNC2CCCC2)cc1 | -0.2 | 0.0 | 12.2 | -10.8
CN(CCOc1ccccc1)C(=O)CC1C(=O)NCCN1Cc1ccc(Cl)c(F)c1 (stereo not drawn) | 0.0 | 1.8 | 2.2 | -5.7
Cc1ccc(C(=O)O/N=C(\N)c2cccc([N+](=O)[O-])c2)cc1Cl | -0.2 | -1.1 | 7.7 | -9.3
CCCCOC(=O)c1ccc(NC(=O)COc2ccc(Cl)cc2Cl)cc1 | 0.1 | -0.2 | 10.6 | 7.6
CCCOC(=O)c1ccc(NC(=O)C(=O)NCc2ccco2)cc1 | 0.0 | 0.2 | 6.2 | -4.4
COc1cc(C2C(C#N)=C(N)Oc3c2ccc2ccccc32)cc(Br)c1O (stereo not drawn) | 0.0 | -1.3 | 10.2 | 63.8*
Cc1ccc(C)c(Cc2c(C)nc3c(C(=O)NCc4ccccc4Cl)cnn3c2C)c1 | -0.1 | 0.3 | -1.3 | -6.4
O=C(Nc1ccccc1F)c1ccc(S(=O)(=O)N2CCc3ccccc3C2)cc1 | -0.1 | 1.9 | 9.4 | 40.3*
CCOc1ccc(NC(=O)CC2SC(=O)NC2=O)cc1 (stereo not drawn) | 0.1 | -0.3 | -4.1 | 5.7
O=C(O)c1cc(O)c2c(c1)[C@@H]([C@H]1c3cc(C(=O)O)cc(O)c3C(=O)c3c(O[C@H]4O[C@H](CO)[C@@H](O)[C@H](O)[C@H]4O)cccc31)c1cccc(O[C@H]3O[C@H](CO)[C@@H](O)[C@H](O)[C@H]3O)c1C2=O | -0.6 | -1.1 | 121.2* | 4.7
COc1ccc(CCNC(=O)c2sc3ncnc(N4CCN(c5ccccn5)CC4)c3c2C)cc1OC | 0.1 | 0.4 | -4.8 | 69.8*
Cc1ccc(C2CC(c3cccs3)=NN2C(=O)CSc2nnc(CNC(=O)c3cccs3)n2-c2cccc(Cl)c2)cc1 (stereo not drawn) | -0.1 | 2.5 | -1.4 | -9.8
CN1CCN(C(CNS(=O)(=O)c2ccc(Cl)cc2)c2ccc3c(c2)OCO3)CC1 (stereo not drawn) | 2.4* | -0.5 | 16.8 | 13.4
Cc1ccc(Cl)c(OCCN2CCNCC2)c1 | 0.0 | -0.2 | 4.5 | -9.3
Cc1cc2c(cc1S(=O)(=O)NC1CCC(C)CC1)OCC(=O)N2 (stereo not drawn) | 0.0 | 0.7 | -6.0 | -12.0
Cc1nn(C)c(C)c1/C=C(/C(=O)C(C)C)n1cncn1 | 0.0 | 0.9 | 33.4 | 3.7
CN(C)c1ccc(Nc2c([N+](=O)[O-])c(=O)oc3ccccc23)cc1 | -0.1 | 1.1 | 4.4 | 53.4*
NNC(=O)C(Cc1ccn[nH]1)NC(=O)C1CCC(=O)N1 (stereo not drawn) | -0.1 | 0.4 | 9.0 | 4.4
COc1ccc(CCNc2ncnc3c2oc2ccccc23)cc1OC | 0.0 | 4.4 | 4.3 | 45.7*
Cn1c(-c2ccccc2)c(C(C[N+](=O)[O-])c2ccco2)c2ccccc21 (stereo not drawn) | 0.0 | 1.2 | 10.7 | 54.4*
CSc1ncccc1C(=O)OCC(=O)Nc1ccc([N+](=O)[O-])cc1C#N | 0.1 | 1.1 | -28.2 | 4.5
O=C(Nc1ccccc1C(=O)N/N=C/c1ccncc1)c1ccc([N+](=O)[O-])cc1 | -0.1 | 0.2 | -1.1 | 40.7*
N#Cc1cccc(S(=O)(=O)Nc2ccccc2F)c1 | -0.1 | -1.4 | 1.7 | -1.2
COC(=O)CCC(=O)Nc1sc(C)c(C)c1C(N)=O | 0.1 | 1.4 | 2.4 | -4.8
SMILES | FBW7 act | GPR151 activ | MITF primary | TEAD-YAP block
COc1ccc(/C=C2/C(=O)NC(=O)N(Cc3ccco3)C2=O)cc1OC | -0.8 | 0.8 | 33.2 | 3.5
CSc1ccc(NC(=O)NCCN2CCN(c3cccc(Cl)c3)CC2)cc1 | 4.4* | -0.2 | -13.1 | 3.4
O=C(Oc1ccc(/C=C/c2ccncc2)cc1)c1ccco1 | 0.1 | -4.9 | 8.5 | 35.1*
O=C1NC2(CCN(Cc3ccc(F)c(F)c3)CC2)Oc2ccccc21 | 0.2 | 0.6 | 2.5 | -0.9
COc1cc(C2C3=C(CCCC3=O)Nc3ccc4ncccc4c32)ccc1OC(C)=O (stereo not drawn) | 0.0 | 1.2 | 17.3 | 54.4*
COCCNC(=O)C(=O)NC(C)c1ccccc1 (stereo not drawn) | -0.1 | 2.4 | -1.2 | -10.3
O=C(CN(Cc1ccccc1)S(=O)(=O)c1cc(Cl)ccc1Cl)N1CCCC1 | 0.3 | 3.0 | 21.6 | -2.4
COc1cccc(NC(=S)N/N=C/c2ccc(O)cc2)c1 | -0.1 | -0.8 | -2.7 | 60.0*
CC(=O)Nc1ccc(NCc2ccc(N(C)C)cc2)cc1 | 0.0 | 0.8 | 25.6 | -15.0
CC1=C(C)/C(=N\S(=O)(=O)c2ccc(C)cc2)C=C(N(C)C)C1=O | -0.2 | 0.5 | 83.7* | 4.2
COC(CNC(=O)c1ccc2c(c1)N=C(C)c1cc(Cl)ccc1S2)OC | -0.1 | 1.1 | -1.3 | 37.7*
COC(=O)c1ccc(-c2ccc(/C=C(\C#N)c3nc(N)c(C#N)c(N)c3C#N)o2)cc1 | 4.7* | 0.1 | 17.9 | 12.3
CCOc1ccc2c(-c3cc4ccccc4oc3=O)cc(=O)oc2c1 | 0.1 | 1.8 | 0.8 | -1.1
CC(=O)c1ccc(N=c2oc3cc(O)ccc3cc2C(N)=O)cc1 | -0.1 | -2.5 | -4.7 | 60.3*
Cc1[nH]cnc1CN1CCCC(C(=O)c2ccc(Oc3ccccc3)cc2)C1 (stereo not drawn) | 0.5 | 1.5 | 9.2 | 32.5*
CC(C)(C)c1ccc(Oc2cc(Oc3ccc(C(C)(C)C)cc3)c3noc4c3c2C(=O)c2ccccc2-4)cc1 | -0.1 | -0.9 | 1.6 | -7.1
Cc1ccc(Nc2ccc(NC(=O)c3ccccc3F)cc2)nn1 | 0.2 | -1.0 | 7.0 | -16.1
CC1=CC(C)(C)N2C(=O)C(=O)c3cc(OC(=O)COc4ccccc4)cc1c32 | 0.2 | -1.1 | 9.8 | 62.4*
Cc1cc(C(=O)CN2CCN(C)CC2)c(C)n1-c1ccc(Br)cc1 | 0.5 | -1.2 | 88.0* | 7.8
CN1C(=O)/C(=C/c2cn(CC(=O)O)c3ccccc23)c2ccccc21 | -0.1 | 0.2 | 3.0 | 8.4
CCOC(=O)c1ccc(Nc2c(N)c(=O)oc3ccccc23)cc1 | -0.1 | 0.4 | 2.9 | 51.9*
Oc1c(Cl)cc(Cl)cc1/C=N/Nc1nc2ccccc2[nH]1 | -0.1 | 0.4 | -22.3 | 60.7*
COc1ccc(N2C(=O)/C(=C/C=C/c3ccco3)C(=O)NC2=S)c(OC)c1 | -1.0 | 2.1 | 76.4* | 9.1
COc1ccc(CN2CCN(C3CCN(Cc4ccccc4)CC3)CC2)c(OC)c1 | 0.9 | -0.3 | 38.1 | 6.9
CCOC(=O)CN1C(=O)S/C(=C/c2ccc(Cl)s2)C1=O | -0.1 | -0.6 | 6.3 | 5.6
SMILES | FBW7 act | GPR151 activ | MITF primary | TEAD-YAP block
c1ccc(-c2cc(NC3CC3)nc(-c3ccccn3)n2)cc1 | -0.9 | -1.0 | 5.7 | 92.3*
CC1=CC2=NC(=O)/C(=C\c3cc(C)n(-c4cc(C)ccc4C)c3C)C(=N)N2O1 | 0.7 | -0.4 | 8.5 | 60.7*
COCCCNCCCOc1c(Cl)cc(C)cc1Br | 0.1 | 0.1 | 50.0 | 51.1*
CCOC(=O)c1c(CSCc2ccccc2)n(C)c2cc(Br)c(OC)cc12 | 0.0 | 0.3 | 12.3 | 0.7
CCN(CC)c1ccc(/C=C2/C(=O)N(c3ccccc3)N=C2C)cc1 | -1.8 | -1.2 | 68.1* | 11.3
COc1cc(C(=O)OCC(C)=O)ccc1OCc1c(C)noc1C | -0.1 | -1.5 | 9.2 | 48.3*
Cc1cc2nnc(SCC(=O)NCc3ccco3)n2c2ccccc12 | -0.1 | -3.0 | -4.8 | 48.1*
